This is one part of a sample in which hits are shown more often than they occur.
LmPK inh – LmPK (Leishmania mexicana) enzyme inhibition. Potency, µM (doses to about 57.5 µM), for the others: at the top dose activity change, negative = inhibition, most hits filed as inhibitors. Q27686. purified LmPK, Kinase-Glo ATP luminescence, 1 h. actives 0.37% (n = 290,000); note: potency is the fitted concentration of half-maximal effect; % is set by controls: 0 for no effect and ±100 for the full control effect
Target sequence (Q27686 whole entry, looked up): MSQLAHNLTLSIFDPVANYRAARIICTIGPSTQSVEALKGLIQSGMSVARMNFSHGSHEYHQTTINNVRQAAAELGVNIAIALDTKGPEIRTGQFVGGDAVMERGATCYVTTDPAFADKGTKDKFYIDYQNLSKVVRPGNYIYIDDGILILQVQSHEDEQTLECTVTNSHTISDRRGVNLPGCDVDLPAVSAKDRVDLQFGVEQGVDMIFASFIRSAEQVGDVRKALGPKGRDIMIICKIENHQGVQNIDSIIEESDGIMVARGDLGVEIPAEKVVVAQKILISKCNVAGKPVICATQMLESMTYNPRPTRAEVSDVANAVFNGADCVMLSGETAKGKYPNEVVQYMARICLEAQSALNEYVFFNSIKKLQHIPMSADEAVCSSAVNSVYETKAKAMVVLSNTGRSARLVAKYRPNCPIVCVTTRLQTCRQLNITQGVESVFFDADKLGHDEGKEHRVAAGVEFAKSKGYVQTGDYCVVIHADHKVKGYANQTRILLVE
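0.1 nM LmPK, 0.5 mM PEP, 0.1 mM ADP; 50 mM imidazole pH 7.2, 7 mM MgCl2, 50 mM KCl; 1 h RT. Kinase-Glo luminescence readout, normalized to no-enzyme (full inhibition) and uninhibited wells.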
Shiga toxin inh – blocks Shiga toxin action in Vero cells | inhibition, % at 38.7 µM | actives 9.2% (n = 290,000) | Vero cells, Shiga toxin protein synthesis inhibition reporter; in the data active = inhibition mostly above about 28%, no sharp cut-off; inactive = mostly below about 43%; note: 0% is about no effect
Sm TGR inh – inhibitors of Schistosoma mansoni thioredoxin glutathione reductase. purified TGR, DTNB reduction, TNB absorbance 405 nm. Q962Y6. Potency, µM (doses to about 114 µM), inactives show top-dose activity change, negative = inhibition, actives largely listed as inhibitors. actives 3% (n = 360,000); note: potency is the fitted concentration of half-maximal effect; % is set by controls: 0 for no effect and ±100 for the full control effect; nearly all actives have a fitted effect of over 60% in size
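Kinetic colorimetric format: TGR-catalysed, NADPH-driven DTNB reduction monitored via TNB absorbance. Enzyme dispensed at 20 nM; compound exposure 15 min at room temperature before reaction start.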
CHX counter – counter-screen for Shiga toxin inhibitors: cycloheximide protein synthesis inhibition; actives 12% (n = 300,000); max response, %; cell reporter, cycloheximide protein synthesis inhibition counterscreen; in the data active = max response mostly above about 13%, no sharp cut-off; inactive = mostly below about 14%; note: read at 38.3 µM for the half of the compounds with a filed dose; 0% is about no effect
Giardia FBPA inh – Giardia lamblia aldolase inhibition; A8B2U2; purified Giardia FBPA; Potency, µM (doses to about 59.6 µM), for the others: at the highest dose activity, negative = inhibition, usual class: inhibitors; actives 0.71% (n = 290,000); note: potency is the fitted concentration of half-maximal effect; % is set by controls: 0 for no effect and ±100 for the full control effect; nearly all actives have a fitted effect of over 55% in size
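Giardia FBPA (40 nM reagent) was preincubated 10 min at RT with compound (up to 57.5 uM final), then substrate plus GAPDH/TPI/NAD/arsenate coupling system with diaphorase/resazurin was added; resorufin fluorescence (525/598 nm) was read after 20 min.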
Tb PYK inh – T. brucei pyruvate kinase inhibition; TbPYK enzyme, Kinase-Glo Plus ATP luminescence, 45 min; Potency, µM (top dose mostly 76.8 µM), inactives show at the top dose activity, negative = inhibition, most hits filed as inhibitors; actives 0.12% (n = 410,000); AID 624173; note: potency is the fitted concentration of half-maximal effect; % is set by controls: 0 for no effect and ±100 for the full control effect; nearly all actives have a fitted effect of over 50% in size
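TbPYK + substrate in 50 mM TEA pH 7.2, 100 mM KCl, 10 mM MgCl2, 0.05% BSA, 0.01% Tween-20; cpd pinned; ADP 130 uM final; 45 min RT; Kinase-Glo Plus 10 min; luminescence endpoint.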
An asterisk follows results filed as active; ? = inconclusive; / = no result given; + = active, no number; [ ] = dose if it differs, or a comment. Unless noted, calls come from the whole dose curve; as a rule, active = well fitted curve in the direction sought with a large enough effect; inconclusive = small, poorly fitted or top-dose-only effect, or another doubt; inactive = no such curve, though single readings can be large; an effect the other way counts as inactive or inconclusive.

SMILES	LmPK inh	Shiga toxin inh	Sm TGR inh	CHX counter	Giardia FBPA inh	Tb PYK inh
FC(F)(F)c1cc(Cl)c2nc(-c3ccccc3)cn2c1	-15%	88*	-3%	41*	-5%	3%
CSc1nc(O)c(/C=C2\C=Nc3ccccc32)[nH]1	-14%	140*	-10%	62*	-11%	1%
Cc1ccc2nc(N3CCN(C(=O)C4COc5ccccc5O4)CC3)sc2c1 (stereo not drawn)	/	/	10%	/	/	-5%
CCN(CC)C(=S)Nc1ccc(C(=O)OC)cc1	-5%	14	6%	-1	-2%	-1%
Cc1ccc(S(=O)(=O)N2CCN(C(=O)c3ccccc3)C2)cc1[N+](=O)[O-]	-5%	8	0%	2	-9%	6%
Clc1cccc(Nc2nc(-c3ccncc3)nc3ccccc23)c1	-1%	44	1%	5	4%	0%
COc1ccccc1C(=O)N/N=C/c1c[nH]c2ccccc12	5%	42*	7%	32*	-5%	2%
N/C(=N\OC(=O)/C=C/c1ccccc1)c1ccccn1	13µM*	30	/	20*	1%	-27%
Cc1ccc2[nH]c(C(=O)N3CCOCC3)cc2c1	-2%	17	-26%	+	8%	1%
O=C(Nc1nc2c(s1)CCCC2)C1COc2ccccc2O1 (stereo not drawn)	-13%	45*	-9%	38*	-1%	-4%
N#C/C(=C/c1ccccc1[N+](=O)[O-])c1nc(C2CC2)cs1	2%	43	-9%	25*	-4%	-4%
CC/C(O)=N/S(=O)(=O)c1ccc(-c2c(-c3ccccc3)noc2C)cc1	/	/	/	/	/	3%
CC1CCN(Cc2c(O)ccc3c(=O)c(Oc4ccccc4Cl)c(C(F)(F)F)oc23)CC1	/	/	-3%	/	/	1%
Cc1ccc(-c2nc(-c3ccccn3)no2)cc1[N+](=O)[O-]	14µM*	55*	0%	37*	2%	7%
CC1CCCN(C(=O)COC(=O)CNC(=O)c2ccc(Br)cc2)C1 (stereo not drawn)	/	/	4%	/	/	5%
O=C(c1ccc(Cl)nc1)c1cccs1	0%	15	-7%	-3	9%	-1%
CCOC(=O)C(C)On1c(-c2ccc(Cl)cc2)nc2ccc([N+](=O)[O-])cc21 (stereo not drawn)	7%	129	-23%	33	-14%	-7%
Cc1nc2ccn(Cc3ccco3)c(=O)c2cc1C(=O)NCc1ccc(Cl)cc1	/	/	?	/	/	0%
O=C(Nc1ccc2oc(-c3cccnc3)nc2c1)c1ccco1	-1%	47	50µM*	36*	/	-3%
CCNC(=S)Nc1ccc(Cc2nc3ccccc3[nH]2)cc1	1%	20	?	0	7%	-5%
COc1ccccc1C(=O)NCC1(N2CCN(C)CC2)CCCCC1	/	/	6%	/	/	8%
Cc1ccc(/C(C#N)=C\c2ccc(N3CCOCC3)o2)cc1	5%	133*	3.2µM*	88*	?	?
COc1ccc2cc(CCC(C)=O)ccc2c1	-8%	92*	2%	56*	-2%	2%
O=S(=O)(c1ccc(Cl)cc1)c1snnc1-c1ccccc1	9%	-12	13µM*	1	-11%	0%
Cc1cc(N/N=C/c2ccccc2Br)nc2ccccc12	-1%	75*	15%	42*	-4%	3%
SMILES	LmPK inh	Shiga toxin inh	Sm TGR inh	CHX counter	Giardia FBPA inh	Tb PYK inh
Cc1cc(NC(=O)Nc2ccc(Cl)c(Cl)c2)no1	/	/	/	/	/	-1%
CC(C)=CC(=O)Nc1nnc(C)s1	-7%	25*	-25%	16*	-1%	-4%
CCc1cccc2c1NC(=O)C2(O)N1CCCC(C)C1 (stereo not drawn)	-1%	/	11%	12	4%	2%
O=C(O)c1ccc(OS(=O)(=O)c2ccc(Cl)s2)cc1	/	/	-13%	/	/	3%
COC1=C(OC)C(=O)C(CCCCCCCCCCO)=C(C)C1=O	15%	6	?	-7	4.5µM*	10%
CCOc1ccc(C(=O)NC2CCCCCCC2)cc1	/	/	/	/	/	-8%
O=C(/C=C/c1ccco1)NC(=S)Nc1ccccc1N1CCCC1	1%	14	/	-2	-17%	0%
COc1ccc(-c2nn(-c3ccccc3)cc2C2NC(=O)NC(C)=C2C(=O)OC(C)C)cc1Cl (stereo not drawn)	/	/	-10%	/	/	-11%
O=S(=O)(c1ccc(F)cc1)N1CCCc2ccccc21	-3%	/	4%	31*	-8%	/
CC1(C(=O)NS(=O)(=O)C2CC2)CCN(C(=O)c2ccc3ccccc3n2)C1 (stereo not drawn)	/	/	/	/	/	5%
Cc1cc(C(=O)Nc2ccc3c(c2)OCO3)cs1	?	58*	5%	39*	-25%	-9%
Cc1cc(Cl)ccc1NC(=S)NC1CCCC1	-3%	32*	3%	12*	1%	0%
CC(C)(C)n1cc(C(=O)c2ccc3ccccc3c2O)cn1	-2%	46*	-1%	25	-12%	-1%
CCn1cc(-c2n[nH]c(=S)n2-c2ccc(C)cc2Br)c(=O)c2ccc(C)nc21	7.9µM*	-4	6%	-3	4%	?
c1ccc2ncccc2c1	/	/	/	/	/	3%
Cc1ccc(SCC(Cc2ccccc2)N2CCN(CC(C)C)CCC2=O)cc1 (stereo not drawn)	/	50*	/	28	-7%	/
OB(O)c1ccc(B(O)O)cc1	/	/	/	/	0%	/
CCOc1ccccc1-c1nc(-c2ccncc2)no1	-22%	24	1%	21	-11%	-2%
COCCC(=O)Nc1ccc2c(c1)CN(C(=O)CCSC)CC2	8%	2	10%	-2	-1%	1%
O=C(c1ccco1)c1cn(Cc2ccccc2Cl)c2ccccc12	5%	71	-9%	42*	1%	-6%
CCN1C(=O)[C@@H]2[C@H](C1=O)[C@@H]1C[C@H]3C(=O)N(CC)C(=O)[C@H]3[C@@H]3C1=C(C(=O)N1C(=O)O/C(=N\CC4CC4)[C@]31C)[C@@H]2C	/	/	/	/	8%	/
COc1ccc(-c2nc(C#N)c(NCCCN3CCOCC3)o2)cc1	4%	24	-2%	-3	-7%	-1%
CC(C)=C1C2C=CC1C1C(=O)N(c3ccc4c(c3)OCO4)C(=O)C21 (stereo not drawn)	9%	29	20µM*	8	-22%	-3%
CCc1ccccc1NC(=O)c1cc(-c2cccs2)on1	0%	38	-15%	17*	-1%	-6%

Screens as filed in PubChem BioAssay.
